Compound activity from PubChem.
A selection: hits, their analogues and other compounds. The true share with any hit is near 3.4%.
GPR151 ag = activates the human receptor GPR151. PathHunter beta-arrestin GPR151 cells, luminescence. activation, % at 11.2 µM. 650,000 compounds, 1% hits; in the data active = activation above about 4.9%;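 note: 0% = median of compound wells and 100% = cells with positive control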
Target sequence (Q8TDV0 whole entry, looked up): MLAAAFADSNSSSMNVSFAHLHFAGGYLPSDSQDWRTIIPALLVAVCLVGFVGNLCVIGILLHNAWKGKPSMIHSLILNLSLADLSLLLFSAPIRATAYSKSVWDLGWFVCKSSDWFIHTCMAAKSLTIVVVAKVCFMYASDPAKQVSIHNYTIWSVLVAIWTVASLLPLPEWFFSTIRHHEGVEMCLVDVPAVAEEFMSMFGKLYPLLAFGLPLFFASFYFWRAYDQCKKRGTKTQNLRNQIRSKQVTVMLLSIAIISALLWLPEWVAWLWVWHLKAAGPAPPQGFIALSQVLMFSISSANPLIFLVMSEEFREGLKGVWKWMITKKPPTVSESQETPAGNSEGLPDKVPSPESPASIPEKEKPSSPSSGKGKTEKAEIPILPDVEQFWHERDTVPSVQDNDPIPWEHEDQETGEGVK
TEAD-YAP block = TEAD-YAP interaction inhibition | HEK-TIYL cells, TEAD-Gal4/YAP UAS-luciferase luminescence | inhibition, % at 9.12 µM | 640,000 compounds, 1.4% hits; in the data active = inhibition above about 32%;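 note: 0% = median of test compound wells and 100% = reference inhibitor wells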
FBW7 activator = activators of human E3 ligase FBW7; AlphaScreen FBW7–phospho-cyclin E peptide binding, activator screen; normalized activity (activation), % at 26.1 µM; 650,000 compounds, 0.13% hits; AID 1259310; in the data active = normalized activity above about 1.9%;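 note: purified mutant Fbw7 with reduced substrate affinity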
MITF primary = inhibitors of human MITF; inhibition, % at 2.6 µM; AlphaScreen MITF homodimerization, bead proximity signal; AID 1259374; 650,000 compounds, 0.91% hits; in the data active = inhibition above about 50%;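 note: 0% = vehicle wells with protein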
Numbers without * were called inactive.

SMILES	GPR151 ag	TEAD-YAP block	FBW7 activator	MITF primary
O=C(C1CC2CCCN2C12C(=O)Nc1ccccc12)N1CCN(c2ccccc2F)CC1 (centres undefined)	2.4	-10.4	0.1	16.3
COc1cccc2cc(-c3csc(N)n3)c(=O)oc12	-9.1	48.8*	-0.1	0.5
c1ccc(-c2nc3ccc(Cc4ccc5nc(-c6ccccn6)[nH]c5c4)cc3[nH]2)nc1	0.1	34.2*	-0.2	27.2
COc1ccc(C(=O)Oc2ccc3ccccc3c2C=O)cc1OC	3.9	5.1	0.1	-5.3
COc1ccc(-c2cc(CC(=O)NCc3ccc(Cl)cc3)no2)cc1OC	1.7	47.2*	0.4	-0.6
Fc1cc(-c2ccnc(Nc3ccc(-n4cnc(Br)n4)cc3)n2)cc(N2CCOCC2)c1	0.2	6.5	0.0	-7.7
CNC(=O)c1ccccc1Nc1cc(Nc2ccc3c(c2)CCC(=O)N3C)ncc1C(F)(F)F	-0.6	77.8*	0.2	-2.0
O=C(O)c1nnn(Cc2ccc(Br)cc2)c1C(=O)O	-0.3	3.3	-0.1	-9.0
Cc1ccccc1Cn1c(CN2CC(C)OC(C)C2)nc2c1c(=O)n(C)c(=O)n2C (centres undefined)	1.2	4.8	0.2	10.1
CC1CCN(C2=NC(=O)/C(=C/c3ccccc3F)S2)CC1	-1.0	54.2*	0.2	22.9
Cc1ccc2c(c1)N(CC(=O)Nc1ccc3c(c1)OCCO3)C(=O)CO2	-1.4	14.2	0.0	10.5
CO/N=C/c1ccc(OC)c(Oc2nc(OC)cc(OC)n2)c1	1.7	33.0*	0.1	4.1
c1ccc(Nc2cc(Nc3nccc4ccccc34)ncn2)cc1	0.6	-17.1	-0.1	-9.7
Cc1cccc(Nc2nc(-c3c(C)nc4cc(C)ccn34)cs2)c1	-0.4	11.0	0.0	-12.0
C/C(=N\NC(=O)C1CC1(c1ccccc1)c1ccccc1)C(C)C (centres undefined)	0.5	1.4	0.2	-4.0
c1ccc2c(NC3CC3)nc(N3CCCC3)nc2c1	-0.4	32.3*	0.6	3.4
CNC(=O)c1ccccc1Nc1cc(Nc2ccc(N3CCOCC3)cc2)ncc1C(N)=O	0.0	22.2	0.0	8.5
CC1=C(C#N)C(c2ccc(C)cc2)C2=C(CC(c3ccccc3)CC2=O)N1 (centres undefined)	-0.8	32.3*	0.1	1.8
O=C(N/N=C/c1ccc(O)cc1O)c1ccc(I)cc1	2.8	45.5*	-0.2	29.2
CCOCCCNC(=O)c1ccc2nc(-c3ccco3)c(-c3ccco3)nc2c1	-1.7	12.3	-1.1	20.4
Oc1ccc(Nc2nccn3c(-c4cccc(F)c4)cnc23)cc1	-1.1	65.1*	-0.1	-2.2
COc1ccc(-c2nc(Nc3ccc(Oc4ccccc4)cc3)nc(OC)n2)cc1	2.3	2.6	0.1	15.7
C/C(=N\Nc1nc2ccccc2s1)c1ccc(O)cc1	-0.9	-59.1	0.2	12.4
Cc1nnc(C)c2c(C)n(C(C)c3ccccc3)c(C)c12 (centres undefined)	-0.6	-27.3	-0.1	-4.8
Cc1nc(NC(=O)c2ccco2)ccc1I	-6.7	38.5*	0.1	6.5
SMILES	GPR151 ag	TEAD-YAP block	FBW7 activator	MITF primary
Cc1ccc(/C=N/NC(=O)CNc2cccc(C)c2)cc1	1.8	38.5*	-0.1	4.7
CCC(C)c1ccccc1OCCNCCOC (centres undefined)	-2.4	-1.6	-0.1	46.3
CC(C(=O)OCc1ccc(F)cc1)N1C(=O)C(=O)c2cc(Br)ccc21 (centres undefined)	1.3	-0.3	0.1	53.4*
CC(C)C(=O)NNS(=O)(=O)c1ccc2ccccc2c1	-1.1	7.1	0.2	-6.7
c1cc(-n2cnc(N3CCOCC3)n2)ccc1Nc1ncc2ccc(-c3cn[nH]n3)cc2n1	-1.0	67.9*	0.5	19.9
O=C(Nc1cc([N+](=O)[O-])ccc1F)c1cccc(F)c1	2.1	34.4*	-0.1	11.8
